Screening results: PubChem BioAssay, The Scripps Research Institute Molecular Screening Center
Rows were chosen to be rich in hits. Some 2.9% of all compounds tested hit in one or more screens of this group.
PAFAH1B2 inh = PAFAH1B2 enzyme inhibitors, primary screen, biochemical, fluorescence polarization, human. Platelet-activating factor acetylhydrolase IB subunit alpha2 (Homo sapiens), P68402. recombinant PAFAH1B2, FP-rhodamine activity probe. inhibition, % at 3.39 µM. hit rate 1.2% among 340,000. AID 492953, 2010;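 active = inhibition above the mean of all tested compounds plus 3 SD, cut at about 24% in these data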
Target sequence (P68402 whole entry, looked up): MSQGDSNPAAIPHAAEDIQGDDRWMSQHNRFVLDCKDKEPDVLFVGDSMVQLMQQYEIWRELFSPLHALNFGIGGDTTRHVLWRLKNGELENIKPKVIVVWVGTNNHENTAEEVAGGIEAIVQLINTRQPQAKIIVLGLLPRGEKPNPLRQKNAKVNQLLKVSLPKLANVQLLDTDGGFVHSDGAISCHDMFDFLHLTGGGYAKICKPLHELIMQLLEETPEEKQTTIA
LYPLA1 counter = LYPLA1 inhibitors, primary screen, counter-screen for PME1 inhibitor project, biochemical, fluorescence polarization, FP-Rh probe ABPP; inhibition, % at 5.9 µM; hit rate 0.16% among 320,000; recombinant LYPLA1; Acyl-protein thioesterase 1 (Homo sapiens), O75608;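 active = inhibition above the mean of all tested compounds plus 3 SD, set per campaign, cut at about 14% in these data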;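 also: inhibitors block serine hydrolase probe labeling of LYPLA1 so polarization falls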
PAFAH2 FP inh = PAFAH2 enzyme inhibitors, primary screen, biochemical, fluorescence polarization, human | recombinant PAFAH2, FP-rhodamine activity probe | hit rate 0.99% among 340,000 | AID 492956, 2010 | inhibition, % at 3.39 µM | Platelet-activating factor acetylhydrolase 2, cytoplasmic (Homo sapiens), Q99487;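 active = inhibition above the mean over all tested compounds plus 3 SD, cut at about 30% in these data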;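 also: inhibitors block probe labeling of enzyme so polarization drops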
pPAFAH inh = pPAFAH enzyme inhibitors, primary screen, biochemical, fluorescence polarization, human; Platelet-activating factor acetylhydrolase (Homo sapiens), Q13093; inhibition, % at 3.39 µM; hit rate 1.5% among 330,000; recombinant pPAFAH, FP-rhodamine probe fluorescence polarization;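 active = inhibition above the mean inhibition across the screen plus 3 SD, cut at about 25% in these data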;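 also: inhibitors block binding of the rhodamine activity-based probe so polarization drops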
LYPLA2 inh = LYPLA2 inhibitors, primary screen, counter-screen for PME1 inhibitor project, biochemical, fluorescence polarization, FP-Rh probe ABPP; Acyl-protein thioesterase 2 (Homo sapiens), O95372; recombinant LYPLA2; inhibition, % at 5.9 µM; hit rate 0.38% among 320,000;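 active = inhibition above the screen-wide mean plus 3 SD, limit set per campaign, cut at about 26% in these data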
PAFAH1B3 inh = PAFAH1B3 enzyme inhibitors, primary screen, biochemical, fluorescence polarization, human; Platelet-activating factor acetylhydrolase IB subunit alpha1 (Homo sapiens), Q15102; recombinant PAFAH1B3, FP-rhodamine probe; inhibition, % at 3.39 µM; hit rate 0.28% among 340,000; AID 492972, 2010;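 active = inhibition above the screen-wide average of all tested compounds plus 3 SD, cut at about 25% in these data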
Target sequence (Q15102 whole entry, looked up): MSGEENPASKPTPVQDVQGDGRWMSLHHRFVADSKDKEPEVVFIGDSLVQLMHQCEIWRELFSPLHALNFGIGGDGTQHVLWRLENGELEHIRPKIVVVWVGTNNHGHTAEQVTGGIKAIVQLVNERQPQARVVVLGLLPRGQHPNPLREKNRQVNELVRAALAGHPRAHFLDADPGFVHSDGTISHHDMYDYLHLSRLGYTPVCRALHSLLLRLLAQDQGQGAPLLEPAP
Numbers stand for hits; n = inactive; x = no result given.

SMILES	PAFAH1B2 inh	LYPLA1 counter	PAFAH2 FP inh	pPAFAH inh	LYPLA2 inh	PAFAH1B3 inh
CCOC(=O)C1CCN(C(=O)Nc2ccc3nc(-c4ccco4)c(-c4ccco4)nc3c2)CC1	n	n	n	59.5	n	n
CCC(OC(=O)c1nsc(Cl)c1Cl)C(=O)NCc1ccco1 (stereo unspecified)	n	n	n	26.8	n	n
COc1ccc(N2CCN(C(=O)Cn3cnc4c3c(=O)n(C)c(=O)n4C)CC2)cc1	n	n	n	n	n	n
N#C/C(=C\c1ccc(O)c(O)c1)C(=O)NCCCc1ccccc1	38.3	n	n	27.2	n	n
CC(C(=O)Nc1ccccc1-c1ccccc1)N1CCN(S(=O)(=O)c2ccccc2)CC1 (stereo unspecified)	30.9	n	n	n	n	n
CNC(=O)Cc1nc2ccccc2n1CC(=O)Nc1cc(C)cc(C)c1	n	n	n	n	n	n
CCN(CC)C(=O)COC(=O)c1cc(-c2ccco2)nc2ccccc12	n	x	n	x	x	n
O=C(COC(=O)Cc1ccc(Br)cc1)NCC1CCCCC1	n	n	n	30.9	n	n
O=C(O/N=C1/CCSc2ccccc21)c1ccc(F)cc1	24	n	47	n	n	n
CCOC(=O)c1ccc(NC(=S)NNC(=O)c2cc(-c3cccnc3)nc3ccccc23)cc1	n	n	n	30	n	n
N#Cc1c(N)nc2c3c(sc(=N)c2c1N)NC(=O)CC3c1ccccc1 (stereo unspecified)	n	n	n	28.4	n	n
O=C(NC1=NCCS1)c1cccc(N2C(=O)c3ccccc3C2=O)c1	n	n	n	n	n	n
COC(=O)c1ccc(-c2noc(CN3C[C@H]4CC[C@H]3C4)n2)cc1	n	n	n	n	n	n
C=C1C(=O)[C@@]23[C@H](O)C[C@@H]4C(C)(C)CC[C@H](O)[C@]4(C)[C@@H]2C[C@H](O)[C@@H]1[C@H]3O	80.5	n	n	n	n	n
O=C(O)COc1ccccc1/C=N/NC(=O)CSc1nnc(SCc2ccc(Cl)cc2)s1	43	n	n	27	n	n
CC(C)(c1ccc(O)cc1)c1ccc(O)cc1	48	n	n	n	n	n
O=C(COC(=O)C1(c2ccc(F)cc2)CCCC1)N1CCc2ccccc21	27.7	n	n	n	n	n
O=C(NCCc1ccc(Cl)cc1Cl)c1ccc2nc[nH]c2c1	28.6	n	n	n	n	n
O=c1cc(O)nc(SCc2ccccc2)n1-c1ccccc1	n	n	n	n	n	n
Cc1cc(C(=O)NCc2cccs2)ccc1[N+](=O)[O-]	n	n	n	n	n	n
S=c1[nH]nc(-c2cc(-c3ccccc3)n[nH]2)n1/N=C/C=C/c1ccco1	x	n	x	26.1	n	x
O=[N+]([O-])c1cc(S(=O)(=O)N2CCCCCC2)ccc1F	29.2	n	n	n	n	n
Cc1ccc(C(=O)COC(=O)COc2ccc(C)c(C)c2)cc1	n	x	n	x	x	n
Cc1onc(-c2ccccc2Cl)c1C(=O)Nc1nnc(-c2ccc(Br)cc2)s1	n	n	n	n	n	n
O=C(/C=C/c1ccc(S(=O)(=O)NCc2ccco2)cc1)NCc1ccccc1Cl	n	n	n	31.5	n	n
SMILES	PAFAH1B2 inh	LYPLA1 counter	PAFAH2 FP inh	pPAFAH inh	LYPLA2 inh	PAFAH1B3 inh
Cc1ccc(NC(=O)c2ccco2)cc1C	n	n	n	n	n	n
COc1ccc(CNC(=O)COc2ccc(S(=O)(=O)N3CCCCC3)cc2Cl)cc1	n	n	n	n	n	n
CCn1c(=O)n(CC)c2cc(S(=O)(=O)Nc3c(C)cccc3C)ccc21	n	n	n	n	n	n
COc1ccc(/C=C/C(=O)OCC(=O)c2ccc(S(=O)(=O)N3CCCCC3)cc2)cc1OC	n	n	n	n	n	n
CCOC(=O)CC(=O)NC(CC(=O)OC)c1ccc(C(C)C)cc1 (stereo unspecified)	29	n	n	n	n	n
N#Cc1cccc(NC(=O)CSc2ccc3c4c(cccc24)C(=O)c2ccccc2-3)c1	29.8	n	35.9	n	n	27.4
COc1ccc(CN(C)C(=O)CCc2ccc(S(=O)(=O)N3CCCCCC3)cc2)c(OC)c1	n	n	n	n	n	n
CSc1nc2ccc3nc(NC(=O)c4ccccc4)sc3c2s1	n	n	n	n	n	n
N#Cc1c(N)[nH]c2ccc(Sc3ccccc3)cc12	35.1	x	n	x	x	n
COc1cccc2c1C(=O)c1c(O)c3c(c(O)c1C2=O)CC(O)(C(C)=O)CC3OC1CC(N(C)C)C(O)C(C)O1 (stereo unspecified)	58.9	x	61.8	x	x	45.9
CCOC(=O)c1c(C)[nH]c(C)c1C(=O)COC(=O)c1cccc(S(=O)(=O)N(CC)CC)c1	n	n	n	n	n	n
Cc1cc(C(C)(C)C)ccc1Oc1cccc2c1S(=O)(=O)N(C1CCCC1)CC(COCc1ccccc1)O2 (stereo unspecified)	n	x	n	x	x	n
O=C(/C=C/c1ccc(O)c([N+](=O)[O-])c1)c1ccc2ccccc2c1	28.8	n	44.0	31.6	n	n
Cc1cc[n+](-c2[nH]c(=O)sc2/C=N/N=C(\[O-])CCn2c3ccccc3c3ccccc32)cc1	x	n	x	31.6	n	x
O=C(NCc1ccco1)c1cccc2c1C(=O)c1ccc(N3CCC(Cc4ccccc4)CC3)cc1S2(=O)=O	n	x	n	33.1	x	n
COc1ccc(Nc2nc(N)c(C(=O)c3ccc(OC)cc3)s2)cc1	n	n	n	26	n	n
CC1(C)CC2(CC(c3ccccc3F)c3ccc(O)c(O)c3O2)NC(=S)N1 (stereo unspecified)	n	n	n	32.6	n	n
CC(=O)NCC(=O)N(c1ccccc1)C1(C(=O)NC2CCCCC2)CCCCC1	28	n	n	n	n	n
O=C1C=C(Nc2cccc3cccnc23)c2ccccc2C1=O	n	n	n	33.6	n	n
CCC(C)(C)n1nnnc1C(c1cccnc1)N1CCC(Cc2ccccc2)CC1 (stereo unspecified)	n	n	n	n	n	n
Cc1cc(C2(c3cc(C)c(NC(=O)CN4CCOCC4)c(C)c3)CCCCC2)cc(C)c1NC(=O)CN1CCOCC1	x	n	x	n	n	x
Cn1cccc1C(=O)OCC(=O)NCc1ccc2c(c1)OCO2	n	n	n	n	n	n
COC(=O)c1ccccc1NC(=O)N1CCN(c2ccccc2F)CC1	n	n	n	n	n	n
CS(=O)(=O)c1nc(-c2ccccc2)cc(C(F)(F)F)n1	n	n	n	25.1	n	n
O=c1[nH]nc(SCc2ccccc2)n1C1CC2C=CC1C2 (stereo unspecified)	25.9	n	n	n	n	n
